CHRM4 antagonist: antagonists of human muscarinic M4 receptor (CHRM4). P08173. CHO-hM4 cells, ACh EC80, Fluo-8 calcium fluorescence. inhibition, % at 3 µM. 360,000 tested, 0.73% active;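 active = inhibition above its plate's cutoff, the mean inhibition of sample wells plus 3 SD, cut at about 27% in these data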;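 also: 0% = acetylcholine EC80 with DMSO and 100% = DMSO without agonist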
Target sequence (P08173 whole entry, looked up): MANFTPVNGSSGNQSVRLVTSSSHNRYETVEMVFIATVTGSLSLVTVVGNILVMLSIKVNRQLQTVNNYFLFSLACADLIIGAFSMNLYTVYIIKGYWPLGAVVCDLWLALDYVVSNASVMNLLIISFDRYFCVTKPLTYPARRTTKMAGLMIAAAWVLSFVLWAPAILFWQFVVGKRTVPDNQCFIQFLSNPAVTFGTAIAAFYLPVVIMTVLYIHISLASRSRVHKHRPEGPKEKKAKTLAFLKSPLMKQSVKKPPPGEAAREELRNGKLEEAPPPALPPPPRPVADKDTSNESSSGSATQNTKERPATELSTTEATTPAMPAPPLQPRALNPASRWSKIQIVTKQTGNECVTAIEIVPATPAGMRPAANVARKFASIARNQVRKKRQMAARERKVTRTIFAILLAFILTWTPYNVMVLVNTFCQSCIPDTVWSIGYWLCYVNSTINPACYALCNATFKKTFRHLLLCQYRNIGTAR
CHRM4 agonist: CHRM4 agonism in calcium assay. activation, % at 3 µM. 360,000 tested, 0.14% active. AID 624127. CHO-K1 hM4/Gqi5, Fluo-8 calcium fluorescence; vehicle 0%, full acetylcholine response 100%;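 active = activation above the run mean over all test wells plus 3 SD, cut at about 32% in these data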;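 also: peak over basal fluorescence ratio per well then scaled between controls; 0% = DMSO wells and 100% = acetylcholine at EC100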
CHO-K1 Ca PAM: nonselective activator or artifact in parental CHO-K1 calcium assay; ATP EC20, Fluo-8 calcium fluorescence; 0% at ATP EC20, 100% at ATP max; activation, % at 3 µM; 360,000 tested, 0.02% active; AID 602247;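 active = activation above the run cutoff, the mean activation of all test compounds plus 3 SD, cut at about 40% in these data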;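 also: peak over basal fluorescence ratio in a 140 s read after ATP addition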
CHO-K1 Ca ag: M1 agonist counterscreen hit in parental CHO-K1 cells; Fluo-8 calcium fluorescence; scaled to maximal ATP response, vehicle zero; activation, % at 3 µM; 360,000 tested, 0.48% active; in the data active = activation above about 15%;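 also: untransfected CHO-K1 host cells lacking M1 receptor as counterscreen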
CHO-K1 Ca antag: nonselective inhibitor or artifact in parental CHO-K1 cells. ATP-induced calcium, Fluo-8 fluorescence. inhibition, % at 3 µM. 360,000 tested, 0.6% active;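 active = inhibition above a per-plate cutoff, the plate's mean sample inhibition plus 3 SD, cut at about 24% in these data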;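 also: 0% = DMSO plus EC80 ATP and 100% = DMSO alone without ATP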
M4 PAM: positive allosteric modulators of human muscarinic M4 receptor | AID 624126 | P08173 | activation, % at 3 µM | CHO-K1 hM4/Gqi5, Fluo-8 calcium fluorescence, ACh EC20; 0% = ACh EC20, 100% = maximal ACh | 360,000 tested, 0.4% active;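 active = activation above its plate's cutoff, the mean activation of sample wells plus 3 SD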
* hit, by the source's call. This is a sample that favours compounds with a hit; in the whole collection about 2% have one here.

SMILES	CHRM4 antagonist	CHRM4 agonist	CHO-K1 Ca PAM	CHO-K1 Ca ag	CHO-K1 Ca antag	M4 PAM
COc1cc(NC2c3ccccc3C(=O)N2Cc2ccccc2Cl)cc(OC)c1OC (stereo not drawn)	-7	0	15	15	-3	-6
NCCCC[C@H]1CN=C(N)N1CCc1cccc2ccccc12	8	-1	9	0	-9	4
CC(=O)Nc1ccccc1NC(=O)C/C(C)=N/NC(=O)c1ccc([N+](=O)[O-])c(Cl)c1	-3	1	11	0	-8	24*
CCN(CC(=O)Nc1ccc(OC)cc1)C(=O)Cc1ccsc1	-23	1	12	0	-17	22*
Cc1oc2c(CN3CCCC3)c(O)ccc2c(=O)c1-c1ccc(Cl)cc1	70*	2	18	1	-11	-19
O=[N+]([O-])c1c(Nc2cccc(O)c2)cc(Cl)c2nonc12	60*	-2	20	0	19	-2
CN(c1ccccc1C(=O)NCc1ccco1)S(C)(=O)=O	9	1	22	1	-16	-7
O=C(CC(c1ccccc1)c1cc(Cl)ccc1O)N1CCCC1 (stereo not drawn)	3	-1	24	12	-11	-16
COc1ccc(-c2n[nH]c(C)c2-c2ccc(Cl)cc2)c(O)c1OC	20	16	3	5	27*	-6
CCC(Sc1nc(C)cc(=O)[nH]1)C(=O)Nc1nc(-c2ccccc2)cs1 (stereo not drawn)	-8	-1	14	1	1	4
CN(Cc1ccccc1F)C(=O)C1CCCN(C(=O)c2ccc(Cl)cc2)C1 (stereo not drawn)	-3	4	1	2	-9	-11
O=C(N/N=C/c1ccc(Cl)cc1)c1sccc1OCc1ccc(F)cc1	-15	-1	30	0	-8	-2
N#Cc1ccc(OCC(=O)Nc2cc(S(=O)(=O)N3CCCCC3)ccc2N2CCCCC2)cc1	4	3	14	2	-1	-6
CCOC(=O)C(C(=O)Nc1ccc(C)cc1)C1CCCCC1 (stereo not drawn)	-2	0	-3	0	-1	45*
CCc1ccc(NC(=O)C(C)OC(=O)CN2C(=O)NC3(CCCC3)C2=O)cc1 (stereo not drawn)	7	1	-11	0	-1	-1
CCn1c(SCc2ccc(Cl)cc2)nc2nc3c(cc2c1=O)CCCC3	-3	-2	-5	0	-10	28*
Cc1ccc(C(=O)OCN2C(=O)c3ccccc3C2=O)o1	-2	0	-23	0	3	22*
CC1(C#CC[N+]2(C)CCCCC2)CCC2C(O1)c1ccccc1OC2(C)C (stereo not drawn)	79*	84*	17	0	-20	-30
COc1cc2cc(C(c3nnnn3C3CCCC3)N(C)C3CCCCC3)c(=O)[nH]c2cc1OC (stereo not drawn)	-8	2	14	0	-7	4
CN1CCN(CCCNC(=O)CCc2nnc3n(Cc4ccccc4Cl)c(=O)c4ccccc4n23)CC1	-6	2	12	1	-15	16*
CCOC(=O)c1ccccc1-n1c(C)cc(C2N=C(N)Nc3nc4ccccc4n32)c1C (stereo not drawn)	60*	1	4	1	-14	-16
Cc1ccc(CC2SC(N)=NC2=O)cc1 (stereo not drawn)	-12	1	16	11	-18	20*
Cc1cccc(NC(=O)c2nc[nH]c2C(=O)Nc2cc(Br)ccc2F)c1	-13	1	-10	0	20	6
CC(NC(=O)Nc1ccc(Cl)c(Cl)c1)C(c1ccccc1)N1CCOCC1 (stereo not drawn)	6	73*	10	38*	14	-7
CCOC(=O)N1CCC(NCCNC(=O)c2ccco2)CC1	-2	2	-6	0	-3	2
SMILES	CHRM4 antagonist	CHRM4 agonist	CHO-K1 Ca PAM	CHO-K1 Ca ag	CHO-K1 Ca antag	M4 PAM
Cc1ccccc1OCC(=O)N(Cc1ccc(N(C)C)cc1)C1CCS(=O)(=O)C1 (stereo not drawn)	10	0	19	1	-6	2
O=C(c1cnc2ccc3ccccc3c2c1)c1cc(F)ccc1O	0	4	40*	4	-21	1
COc1cc(C(=O)NCC(c2ccco2)N2CCCC2)ccc1OCc1ccc(Cl)cc1Cl (stereo not drawn)	52*	5	8	4	-16	-17
O=C(NCc1ccccn1)C(=O)N/N=C/c1ccccc1O	47*	-1	4	-1	-6	-8
O=C1CC(c2nc3ccccc3[nH]2)CN1c1ccccc1F (stereo not drawn)	78*	2	26	0	-6	-14
COc1ccc(-c2nc(CN3CCN(c4cc(C)nc(C)c4)CC3)c(C)o2)c2ccccc12	-4	2	-9	-2	-12	0
CCOC(=O)c1[nH]c(C)c(C(=O)N2CCN(C(=O)OCC)CC2)c1CC	-14	1	-12	0	26*	-4
Cc1ccc(C(=O)Nc2cccc(C(F)(F)F)c2)cc1NC(=O)c1csc(-c2ccncc2)n1	3	1	-10	0	4	-5
Cc1cc2c(cc1S(=O)(=O)Nc1cccc(F)c1C)NC(=O)CO2	-7	6	-4	2	-5	2
CCCC#CCN1CCN(C23CC4CC(CC(C4)C2)C3)CC1	28*	1	-1	0	-6	-11
Cc1ccc(-n2[nH]c(C)c(/C=N/c3ccccn3)c2=O)cc1	-4	1	-18	0	17	3
COc1cc(-c2coc3c(C(=O)NCc4ccc(OC)c(OC)c4)cccc23)ccc1O	5	23	-7	15*	-4	-9
O=[N+]([O-])c1ccc(Cl)c(S(=O)(=O)Nc2ccc3cn[nH]c3c2)c1	4	2	12	1	-6	-2
CCCCN1C(=O)/C(=C/C=C2/CC(C)(C)CN2C)SC1=S	25	34*	2	38*	28*	-11
CCCn1c(NCCO)nc2ccccc21	0	1	-3	0	-7	-1
CCOc1ccc(CCNS(=O)(=O)c2ccc3c(c2)oc(=O)n3C)cc1OCC	-2	3	4	15*	11	8
Cc1ccc(OCC(=O)Nc2cccc(S(=O)(=O)N3CCCC3)c2)cc1C	-2	8	-1	4	-6	-9
CCn1c(C)nc2c(C)[n+](CC(=O)c3ccc(Br)cc3)ccc21	8	0	-17	0	24*	-14
COc1ccc(Cl)cc1C(=O)NCC(c1ccco1)N1CCCC1 (stereo not drawn)	4	1	16	1	-8	-8
CCOC(=O)C1CCN(C(=O)c2ccc3c(=O)n4nc(Nc5cc(C)ccc5C)sc4nc3c2)CC1	-8	2	-19	1	-9	6
Cc1ccc(/C=N/NC(=O)NC2CCCCC2)o1	8	3	14	2	-2	-6
Cc1ccc(S(=O)(=O)N(CC(=O)Nc2ccccc2C(=O)O)c2ccccc2)cc1	-2	-1	-3	16*	14	-2
CCn1nnnc1NCc1ccc(N2CCCC2)cc1	35*	1	14	0	-14	-24
Cc1ccc(CNC(=O)C2CCCN(S(=O)(=O)c3cccnc3)C2)cc1 (stereo not drawn)	-15	1	13	1	-7	3

Assay outcomes: PubChem BioAssay, The Scripps Research Institute Molecular Screening Center
